Legend:
[1] = test system: Human papillomavirus type 1a protein E7 (residues 44-93); experiment: small molecules binding HPV E7 44-93 – biochemical, small-molecule microarray, residues 44-93, 635 nm fluorescence, primary screen (AID 1108); details: fluorescence 635 nm, higher = more signal;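 further: E7 fragment applied at 1 µg/mL in TBST for 1 h at 4 C; score combines spot fluorescence with its signal to noise ratio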
[2] = hepatitis C replication reporter changes, two-sided – Huh7 cells, luciferase reporter, HCV replication inhibitor project, primary screen (AID 1109); details: Huh7 HCV replicon luciferase reporter, 48 h; higher = more signal;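 further: huh7 hepatoma cells harbouring a luciferase neomycin HCV replicon reporter; luciferase luminescence as measure of HCV replicon replication; test concentration not given here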
[3] = target: Left-right determination factor 2 (Homo sapiens) (UniProt O00292); experiment: small molecules binding LEFTY2 protein – biochemical, small-molecule microarray, 635 nm fluorescence scan, primary screen (AID 1110); details: higher = more signal
Sequence of Left-right determination factor 2 (Homo sapiens) (O00292 whole entry, looked up): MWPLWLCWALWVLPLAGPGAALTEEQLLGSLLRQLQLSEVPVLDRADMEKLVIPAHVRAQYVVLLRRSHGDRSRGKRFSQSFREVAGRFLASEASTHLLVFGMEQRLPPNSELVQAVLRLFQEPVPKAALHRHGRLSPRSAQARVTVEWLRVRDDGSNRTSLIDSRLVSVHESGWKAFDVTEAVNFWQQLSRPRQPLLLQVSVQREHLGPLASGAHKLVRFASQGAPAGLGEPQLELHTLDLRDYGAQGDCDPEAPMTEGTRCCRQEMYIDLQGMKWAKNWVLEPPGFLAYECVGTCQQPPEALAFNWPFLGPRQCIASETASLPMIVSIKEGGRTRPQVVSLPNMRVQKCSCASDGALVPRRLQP

[4] = target: Calmodulin-1 (Homo sapiens) (UniProt P0DP23); experiment: small molecules binding calmodulin-1 with EGTA – biochemical, small-molecule microarray, Cy5-labelled CALM1, profiling panel (AID 1111); details: Cy5-CALM1 binding fluorescence, higher = more signal;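 further: labelled calmodulin applied in Tris saline Tween buffer holding calcium plus EGTA and DTT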
[5] = target: Calmodulin-1 (Homo sapiens) (UniProt P0DP23); experiment: small molecules binding Ca-loaded calmodulin-1 – biochemical, small-molecule microarray, Cy5-labelled CALM1, plus calcium, artefact control for SMM control-protein annotation, profiling panel (AID 1112); details: Cy5-CALM1 binding fluorescence, higher = more signal;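 further: score merges spot fluorescence with signal to noise from triplicate slides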
[6] = probe aWnt5a binding to arrayed compounds – biochemical, biotinylated probe, 635/667 nm fluorescence, primary screen (AID 1113); details: small-molecule microarray, higher = more signal;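 further: score merges 667 nm fluorescence intensity with signal-to-noise per printed feature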
[7] = probe aShh binding to arrayed compounds – biochemical, biotinylated probe, 635/667 nm fluorescence, primary screen (AID 1114); details: small-molecule microarray, higher = more signal;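 further: probe is biotin-labelled aShh protein from a stem cell growth factor screen; measures binding of labelled protein to compounds printed on the slide; score merges feature fluorescence at 667 nm with signal-to-noise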
[8] = probe aNog binding to arrayed compounds – biochemical, biotinylated probe, 635/667 nm fluorescence, primary screen (AID 1115); details: small-molecule microarray, higher = more signal;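 further: probe is biotinylated aNog protein used at 0.15 µg/mL for 1 h at 4 C; z-score combines 667 nm fluorescence of each spot with its signal to noise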
[9] = target: Torsin-1A-interacting protein 1 (Homo sapiens) (UniProt Q5JTV8); experiment: compound microarray binding of lysate hLAP1 – cell lysate, small-molecule microarray, COS7 lysate, 635/667 nm fluorescence, primary screen (AID 1116); details: 635 nm fluorescence, higher = more signal
Sequence of Torsin-1A-interacting protein 1 (Homo sapiens) (Q5JTV8 whole entry, looked up): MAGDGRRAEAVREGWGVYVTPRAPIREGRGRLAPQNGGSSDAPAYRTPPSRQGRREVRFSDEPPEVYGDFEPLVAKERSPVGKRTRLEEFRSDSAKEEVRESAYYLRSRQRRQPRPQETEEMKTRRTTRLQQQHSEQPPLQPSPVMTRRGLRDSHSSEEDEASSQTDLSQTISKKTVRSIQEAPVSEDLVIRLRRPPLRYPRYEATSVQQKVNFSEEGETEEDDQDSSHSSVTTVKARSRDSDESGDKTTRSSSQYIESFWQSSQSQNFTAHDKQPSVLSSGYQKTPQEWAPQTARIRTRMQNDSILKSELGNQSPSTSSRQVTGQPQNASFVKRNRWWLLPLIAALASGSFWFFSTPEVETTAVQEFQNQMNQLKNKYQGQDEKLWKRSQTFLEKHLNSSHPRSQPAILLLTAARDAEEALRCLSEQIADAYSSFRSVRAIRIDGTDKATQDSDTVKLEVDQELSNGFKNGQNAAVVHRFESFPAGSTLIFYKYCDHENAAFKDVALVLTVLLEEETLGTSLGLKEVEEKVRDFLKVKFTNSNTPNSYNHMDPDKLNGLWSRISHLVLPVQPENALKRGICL

[10] = target: Alpha-bungarotoxin (Bungarus multicinctus) (UniProt P60615); experiment: compounds binding labelled alpha-BTX control protein – biochemical, small-molecule microarray, Alexa647 label, 635/667 nm fluorescence, artefact control for SMM control protein annotation, profiling panel (AID 1117); details: alpha-BTX-A647 binding fluorescence, higher = more signal
Sequence of Alpha-bungarotoxin (Bungarus multicinctus) (P60615 whole entry, looked up): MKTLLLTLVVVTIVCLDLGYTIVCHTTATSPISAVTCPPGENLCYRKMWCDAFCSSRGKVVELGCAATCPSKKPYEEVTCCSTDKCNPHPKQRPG

Compound	composite z-score [1]	z-score [2]	composite z-score [3]	composite z-score [4]	composite z-score [5]	composite z-score [6]	composite z-score [7]	composite z-score [8]	composite z-score [9]	composite z-score [10]
CC(C)C(=C=CC[C@H](O)c1ccc(OCCO)cc1)C[C@H](O)c1cc(Cl)cc(Cl)c1O	0.927	-1.57	0.437	-0.0205	0.134	-0.0125	0.191	0.205	0.413	1.44
CN1C2C=C(CCCO)C(C3C(=O)N(C(N)=O)C(=O)C32)C1c1cccs1 (stereo not given)	0.261	-0.364	0.362	-0.555	-0.328	0.535	-0.138	-0.0987	0.377	0.378
O=C1O[C@@H](c2ccccc2)[C@@H](c2ccccc2)N2[C@@H](c3ccc(O)cc3)[C@]3(C(=O)Nc4ccc(C#CCCO)cc43)[C@@H](C(=O)NC[C@H](O)c3ccccc3)[C@H]12	0.334	0.0035	-1.87	-0.282	0.374	-0.243	0.057	1.4	-0.138	-0.588
[N-]=[N+]=NCc1ccccc1C[C@@]1(C(N)=O)N=C(c2ccc(OCCCO)cc2)O[C@@H]1c1ccccc1CN=[N+]=[N-]	1.43	-1.55	0.144	1.37	0.693	-0.0236	0.19	1.08	0.623	0.689
COC(=O)[C@@]1(Cc2ccccc2)[C@H]2c3cc(C(=O)N4CCCC4)n(Cc4cc(F)cc5c4OCOC5)c3C[C@H]2CN1C(=O)c1ccccc1	0.0951	-0.592	-0.655	1.08	0.641	0.14	0.688	1.93	1.74	0.468
COc1ccc([Si](C)(C)[C@H]2[C@H](CCn3cc([C@H](O)c4ccccc4)nn3)O[C@@]3(C(=O)N(Cc4cccc(N5C(=O)c6cccc7cccc5c67)c4)c4ccccc43)[C@@H]2C)cc1	-0.56	-2.67	-0.823	0.419	1.13	-0.175	-0.2	0.206	-0.0061	-1.02
CCOC(=O)C[C@H]1[C@H](OC(=O)c2ccc(-c3ccccc3)cc2)[C@@H](NC(=O)c2ccc3ccccc3n2)c2cc(OCCCO)ccc2N1C(=O)c1ccccc1	1.33	-1.1	0.479	0.992	0.389	-0.0606	-0.0904	-0.302	0.574	0.452
CC(C)CN1C(=O)[C@@]2(Cc3ccccc31)c1ccccc1C(=O)N(Cc1ccccc1C(F)(F)F)[C@H]2c1ccc(CO)cc1	-1.57	0.186	-0.584	-0.566	-0.815	-0.2	-0.138	-0.303	-1.07	0.14
COCCOC(=O)N1C(=O)[C@@]2(c3cc(C#CC4(O)CCCCCC4)ccc31)[C@H](C(=O)N1CCCCCCC1)[C@H]1C(=O)O[C@H](c3ccccc3)[C@H](c3ccccc3)N1[C@@H]2c1ccc(OCCO)cc1	1.33	-1.74	1.52	2.33	1.01	1.12	2.59	2.98	4.12	2.89
CCCNC(=O)[C@@]1(c2ccc([N+](=O)[O-])cc2)CC(=O)N(C2CCCCC2)[C@@H]1c1ccc(CO)cc1I	0.198	-2.64	-0.101	0.647	0.587	0.108	0.166	1.44	1.33	1.6
COCCOC(=O)N1C(=O)[C@@]2(c3cc(C#CC4=CCCCC4)ccc31)[C@H](C(=O)N1CCN(c3ncccn3)CC1)[C@H]1C(=O)O[C@H](c3ccccc3)[C@H](c3ccccc3)N1[C@@H]2c1ccc(O)cc1	0.683	-1.46	0.557	0.951	0.727	-0.0685	0.258	0.0234	1.28	1.45
C=C(COC)/C(=C/C[C@@H](OC(=O)c1ccncc1)c1cccc(OCCO)c1)c1cnc2ccccc2c1	0.429	-3.87	1.04	1.3	-0.102	-0.0161	0.259	0.581	1.54	3.87
NC(=O)N1C(=O)C2C(C1=O)C1C=C(c3ccc(CO)cc3)C2C(C2CC2)N1Cc1sc2ccccc2c1Cl (stereo not given)	0.0882	-1.39	1.27	0.867	0.163	0.272	0.0756	0.264	1.9	2.12
O=C1C[C@@](C(=O)NCC(F)(F)F)(c2ccc([N+](=O)[O-])cc2)[C@@H](c2ccc(CO)cc2)N1C1CCCCC1	1.04	-1.4	0.301	0.769	-0.088	-0.006	0.0898	0.0807	1.9	1.8
O=C(CS)NCCCCCCNC(=O)[C@@H]1C[C@@H]2C(=O)N3CCC[C@H]3C(=O)N2[C@@H]1c1cccc(OCCO)c1	1.41	0.0871	0.289	1.49	0.36	0.206	-0.0866	0.0482	1.41	2.16
CC=CC(O)C1C=CC2C(=O)N(C)C(=O)C2N1Nc1ccc([N+](=O)[O-])cc1[N+](=O)[O-] (stereo not given)	-0.0226	-0.121	-0.324	-0.086	-0.541	-0.148	0.166	0.0471	-0.345	-0.297
COC(=O)[C@@]1(Cc2ccc(OC)cc2)[C@H]2c3cc(C(=O)N4CCCC4)n(CCc4cc5ccccc5[nH]4)c3C[C@H]2CN1C(=O)c1ccccc1	1.41	-1.85	-0.239	2.44	0.913	0.239	-0.19	2.21	2.4	1.21
COC(=O)C1(Cc2ccccc2)C=C2C(=C(C(C)C)C(=O)C2C)CN1 (stereo not given)	-0.549	-0.735	-1.41	1.09	1.54	0.152	0.109	0.593	1.73	-0.473
COCCOC(=O)N1C(=O)[C@@]2(c3cc(C#Cc4ccc(OC)cc4)ccc31)[C@H](C(=O)N1CCN(c3ncccn3)CC1)[C@H]1C(=O)O[C@H](c3ccccc3)[C@H](c3ccccc3)N1[C@@H]2c1ccccc1OCCO	1.23	-0.509	0.0641	0.551	0.858	-0.131	-0.0011	0.187	0.931	1
CON(C)C(=O)C=C1C[C@@H](c2cccc(Cl)c2)O[C@@H](c2cccc(Cl)c2)O1	0.151	-3.11	0.158	0.389	0.3	-0.0704	0.134	-0.389	0.525	0.764
COCCCNC(=O)[C@]1(Cc2ccccc2CN=[N+]=[N-])N=C(c2ccc(OCCCO)cc2)O[C@@H]1c1ccccc1	1.4	-3.18	-0.369	0.486	0.0518	0.0519	-0.279	-0.225	1	0.543

— PubChem BioAssay
